Laboratory results taken from PubChem BioAssay (NCI).
This is part of a sample that, as a whole, favours compounds with a hit. Of some 83,000 tested, about 20% had one in any assay.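 Plates (96-well) were seeded with cells, treated with compound at one concentration, and incubated for 48 hours before percent growth was determined.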 The source made the active and inactive calls. Rule for the calls: active = growth percent below 10; inactive = the rest.

How the values were obtained:
Assay in all cases: NCI-60 one-dose screen, 48 h (100 = growth as untreated, 0 = no growth, -100 = all killed)
Settings in all cases: 10 µM unless noted
[1] = system: SK-MEL-2 melanoma
[2] = system: EKVX NSCLC
[3] = system: SN12C renal
[4] = system: UO-31 renal
[5] = system: TK-10 renal
[6] = system: ACHN renal
[7] = system: A498 renal
[8] = system: MOLT-4 leukemia
[9] = system: SR leukemia
[10] = system: CCRF-CEM leukemia

Measured: growth

COc1cc(NCC(=O)Nc2cc(Nc3cccc(C(F)(F)F)c3)ncn2)c(Cl)c(OC)c1Cl
inactive: [1] 89.5% | [2] 90.6% | [3] 101% | [4] 64.2% | [5] 101% | [6] 95.7% | [7] 71.5% | [8] 76.2% | [9] 72.2%

CSc1nc(-c2ccc(F)cc2)c(C#N)c(N2CCOCC2)n1
inactive: [1] 101% | [2] 88.6% | [3] 98.8% | [4] 80.3% | [5] 104% | [6] 90.1% | [7] 74.4% | [8] 86.5% | [9] 85.9%

Cc1cc(C)n(-c2nc(-c3cccs3)c(C#N)c(=O)[nH]2)n1
inactive: [1] 97.2% | [2] 95.5% | [3] 95.8% | [4] 89.1% | [5] 103% | [6] 108% | [7] 93.8% | [8] 87% | [9] 100%

CCCCn1c2cc(OCc3cn(-c4ccc(Cl)cc4)nn3)ccc2c2ccnc(C)c21
active: [4] -16.3% | [6] -47.5% | [8] 6.26% | [9] -4.92%
inactive: [1] 74.5% | [2] 44.4% | [3] 10.5% | [5] 15.6% | [7] 62.8%

COc1ccc2nc3nc4ccc[nH]c4cc3c2c1
inactive: [1] 108% | [2] 67.6% | [3] 89.7% | [4] 61.5% | [5] 82.2% | [6] 76% | [7] 94.4% | [8] 93.6% | [9] 43.6%

Nc1cc(N)c(S(=O)(=O)O)cc1N=Nc1cc([N+](=O)[O-])ccc1O
inactive: [1] 98.1% | [2] 103% | [3] 100% | [4] 89.4% | [5] 102% | [6] 109% | [7] 103% | [8] 90.5% | [9] 90.3%

COc1cc(-c2csc(NC(=O)Nc3ccc(C(F)(F)F)cc3)n2)cc(OC)c1OC
active: [1] -23.8% | [2] 5.7% | [3] 3.08% | [4] -2.16% | [5] 4.58% | [6] 3.21% | [7] -24.1% | [10] 5.13% | [8] -9.27% | [9] -3.44%

NC(=O)C(O)(c1ccccc1)c1ccccc1
inactive: [1] 105% | [2] 100% | [3] 99% | [4] 93.8% | [5] 97.3% | [6] 108% | [7] 84.9% | [8] 98.6% | [9] 83%

COc1ccc(-c2[nH]c3ccccc3c2C=C(C#N)C#N)cc1
inactive: [2] 12.4% | [3] 44.6% | [4] 59.1% | [5] 35.5% | [6] 43%
active: [1] -14.5% | [7] -7.34% | [8] -14.2% | [9] -27.8%

CN(C)[C@@H]1C(=O)C(C(N)=O)=C(O)[C@@]2(O)C(=O)C3=C(O)c4c(O)cc(CN5CCc6ccccc6C5)c(Cl)c4C[C@H]3C[C@@H]12
active: [1] -90.6% | [2] -90.3% | [3] -73% | [4] -95.5% | [5] -84.3% | [6] -76.1% | [7] -89.2% | [8] -67.9% | [9] -50.7%

C=C1C(=O)O[C@H]2[C@H]1CC/C(COC(=O)c1cccnc1)=C\CC[C@@]1(C)O[C@@H]21
inactive: [1] 88.3% | [2] 71.8% | [3] 51.8% | [4] 69.9% | [5] 63.1% | [6] 45.2% | [7] 102% | [8] 71.5% | [9] 21%

CCO/C=N/S(=O)(=O)c1cc2c(cc1Cl)NC=NS2(=O)=O
inactive: [1] 105% | [2] 103% | [3] 104% | [4] 89.1% | [5] 101% | [6] 112% | [7] 106% | [8] 109% | [9] 108%

NS(=O)(=O)c1ccc(C2C3=C(CCCC3=O)OC3=C2C(=O)c2ccccc2C3=O)cc1 (centres undefined)
active: [1] -74% | [2] -55.4% | [3] -52.7% | [4] -21.6% | [5] -92.6% | [6] -78.9% | [7] -68.9% | [8] -54.6% | [9] -19.9%

O=C1CC(c2ccc(O)c(O)c2)Oc2cc(O)c([C@@H]3O[C@H](CO)[C@@H](O)[C@H](O)[C@H]3O)c(O)c21 (some centres undefined)
inactive: [1] 104% | [2] 99.5% | [3] 98.7% | [4] 103% | [5] 106% | [6] 102% | [7] 108% | [8] 100% | [9] 98.6%

O=C1Nc2ccccc2C12C=C(c1ccccc1)Nc1c2c(-c2ccccc2)nn1-c1ccccc1 (centres undefined)
inactive: [1] 80.1% | [2] 53.2% | [3] 76.5% | [4] 62.9% | [5] 87.8% | [6] 60.4% | [7] 75.6% | [10] 25.9% | [8] 16.4% | [9] 38%

Cc1ccc(C(=O)/C(=C/c2ccc([N+](=O)[O-])cc2)S(=O)Cc2ccccc2)cc1 (centres undefined)
active: [3] -41.1% | [4] -83.7% | [5] 6.85% | [6] -52.8% | [8] 1.79% | [9] 0.101%
inactive: [1] 57.9% | [2] 30.3% | [7] 41%

COc1ccc(-c2nc(C#N)c(NCC(c3ccc(Cl)cc3)N3CCCCC3)o2)cc1 (centres undefined)
inactive: [1] 109% | [2] 95.6% | [3] 103% | [4] 72% | [5] 112% | [6] 91.7% | [7] 108% | [8] 75.9% | [9] 74.5%

COc1ccc(-n2nc(C(=O)NCC(=O)O)nc2-c2ccccc2)cc1
inactive: [1] 99.8% | [2] 108% | [3] 105% | [4] 87.5% | [5] 94.1% | [6] 108% | [7] 113% | [8] 100% | [9] 102%

CC1=C(CCCOC(=O)NCCCl)C2=C(C)C3(CC3)[C@@](C)(O)C(=O)C2=C1
active: [4] -42.1% | [5] 9.96% | [6] 5.75% | [7] -9.87%
inactive: [1] 14.5% | [2] 54.3% | [3] 45.7% | [10] 79.9% | [8] 70.4% | [9] 82.9%

Cc1nc2sc(C(=O)Nc3cccc(Cl)c3C)c(N)c2cc1C(C)O (centres undefined)
active: [7] 8.96%
inactive: [1] 24.2% | [2] 54.5% | [3] 33.5% | [4] 48.7% | [5] 46.3% | [6] 35.7% | [8] 13% | [9] 12%

COC(=O)c1ccc2c(c1)n(Cc1ccc3ccccc3c1)c[n+]2Cc1ccc2ccccc2c1
active: [1] 5.59% | [9] -37.1%
inactive: [2] 71% | [3] 38.4% | [4] 83.6% | [5] 49.1% | [6] 99% | [7] 80.5% | [8] 29.2%

Cc1cc(Cl)cc(CN(Cc2ccccc2)Cc2c(O)ccc3ccccc23)c1O
inactive: [1] 91% | [2] 99% | [3] 83.5% | [4] 62.2% | [5] 110% | [6] 102% | [7] 76.6% | [8] 104% | [9] 92.9%

COc1ccc(/C=C/C(=O)C(CC2CCC2)C(=O)/C=C/c2ccc(OC)c(OC)c2)cc1OC
active: [1] -16.7% | [2] -0.196% | [3] -20.7% | [4] -98.1% | [5] -32.8% | [6] -77.2% | [7] -34.5% | [8] 4.1% | [9] -17%

Cc1cnc(SCc2ccc(Cl)cc2)[nH]c1=S
inactive: [1] 88.5% | [2] 103% | [3] 103% | [4] 93.9% | [5] 95.1% | [6] 104% | [7] 90.7% | [8] 106% | [9] 89.7%

COc1cc(-c2csc(NC(=O)Nc3cc(Cl)cc(Cl)c3)n2)cc(OC)c1OC
inactive: [1] 75.2% | [8] 16.3%
active: [2] 1.71% | [3] -84% | [4] -66% | [5] -68.9% | [6] -33% | [7] -25.9% | [9] -4.59%

CC(C)C[C@H](C(=O)O)N(C)C(=O)[C@@H]1CCCN1C(=O)[C@H](C)OC(=O)[C@H](CCC(N)=O)NC(=O)[C@@H]1CCC(=O)N1
inactive: [1] 110% | [2] 94.1% | [3] 97.1% | [5] 105% | [6] 106% | [7] 107% | [10] 102% | [8] 111% | [9] 94.4%

COc1ccccc1Nc1nnc(-c2ccc(Cl)cc2)o1
inactive: [1] 34.4% | [2] 50.8% | [3] 59.6% | [5] 68.9% | [6] 72.2% | [7] 45.3% | [10] 38% | [8] 19.5% | [9] 19.7%

NC(=O)c1ccc2nc3c(n2c1)C(=O)C(=O)c1ccccc1-3
active: [1] -71.2% | [2] -76% | [3] -83.3% | [5] -72.9% | [6] -100% | [7] -58.6% | [10] -1.51% | [8] -37.8% | [9] -4.89%

COc1cccc(NC(=O)Nc2ccc(Oc3ncnc4[nH]c(C)c(C)c34)cc2)c1
inactive: [1] 100% | [2] 102% | [3] 74.5% | [5] 114% | [6] 73.6% | [7] 106% | [10] 76.4% | [8] 56.9% | [9] 10.5%
